# Bioassay records as filed in PubChem.
# Sampled rows, rich in hits. Any-hit rate of the full collection: about 4.7%.
# TGFb inhibitor = blocks TGF-b signaling | HepG2 CAGA-GFP TGF-b/SMAD3 reporter, GFP fluorescence, 18 h; TGF-beta stimulated, 500 pg/mL final | Potency, µM (highest dose often 46.1 µM), without a hit: top-dose activity, negative = inhibition, usual class: inhibitors | actives 1.2% (n = 410,000) | AID 588855; also: potency is read from the fitted curve at half-maximal effect; % is scaled to controls: 0 for no effect and ±100 for the full control effect; nearly all actives have a fitted effect of over 65% in size
#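 Inhibition of TGF-beta-driven CAGA-GFP reporter expression in HEPG2 cells is measured by cellular GFP fluorescence after 18 h stimulation with 500 pg/mL recombinant TGF-beta in 1% FBS medium at 37 degrees C.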
# HepG2 tox = counter-screen for TGF-b inhibitors: cytotoxicity in HepG2 cells; Potency, µM (doses to about 46.1 µM), for inactives: at the top dose activity change, negative = cytotoxicity, usual class: cytotoxic; actives 0.76% (n = 410,000); HepG2 CAGA-GFP viability, ATP luminescence, 18 h; also: potency is read from the fitted curve at half-maximal effect
#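 HepG2 CAGA-GFP cells (1000/well, DMEM with 1% FBS) received compound, then TGF-beta at 500 pg/mL final, and were incubated 18 hours at 37 degrees C. Viability was read by CellTiter-Glo luminescence. Media-only wells were set as complete cell-killing and DMSO as no toxicity.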
# DRD3 antagonist = D3 dopamine receptor (human) antagonism. actives 2.5% (n = 360,000). P35462. max response, negative = inhibition, %. D3R cells, DiscoveRx beta-arrestin luminescence, antagonist mode; hits give low values; in the data active = max response below about -50%; inconclusive = no clear call, values can overlap the other calls; also: % is scaled to controls: 0 for no effect and ±100 for the full control effect
# Target sequence (P35462 whole entry, looked up): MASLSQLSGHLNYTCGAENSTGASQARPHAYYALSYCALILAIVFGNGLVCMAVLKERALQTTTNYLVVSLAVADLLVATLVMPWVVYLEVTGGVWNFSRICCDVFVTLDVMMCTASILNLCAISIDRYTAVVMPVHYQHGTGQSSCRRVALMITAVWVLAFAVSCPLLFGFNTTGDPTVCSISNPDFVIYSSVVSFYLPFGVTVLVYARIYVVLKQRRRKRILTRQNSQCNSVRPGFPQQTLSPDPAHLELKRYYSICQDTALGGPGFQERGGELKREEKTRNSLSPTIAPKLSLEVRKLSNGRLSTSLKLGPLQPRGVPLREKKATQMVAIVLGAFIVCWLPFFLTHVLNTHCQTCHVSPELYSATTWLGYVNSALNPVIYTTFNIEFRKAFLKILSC
#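 Cells expressing the human receptor were seeded at 1500 cells/well, incubated overnight at 37 degrees C in 5% CO2, then exposed to library compounds with dopamine controls for 90 minutes at 37 degrees C before luminescent detection.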
# S2 tox = cell viability loss in ATXN counter-screen; S2 cells (HEK-293 line with an ATXN2-luciferase reporter) viability, CellTiter-Fluor protease fluorescence, 24 h; Potency, µM (titrated, usually from 56.7 µM), actives largely listed as cytotoxic; actives 0.49% (n = 400,000); AID 651635; also: potency is read from the fitted curve at half-maximal effect; nearly all actives have a fitted effect of over 40% in size
# ATXN2 expr inh = reduces ATXN2 reporter expression in HEK-293 cells; HEK-293 ATXN2-luciferase reporter, luminescence, 24 h; Potency, µM (titrated, usually from 57 µM), inactives show at the highest dose activity change, negative = inhibition, most hits filed as inhibitors; actives 0.72% (n = 360,000); AID 1745845; also: potency is read from the fitted curve at half-maximal effect; % is scaled to controls: 0 for no effect and ±100 for the full control effect; nearly all actives have a fitted effect of over 55% in size
#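 qHTS (up to 57 uM final) was run with 24 h compound exposure of reporter cells at 37 °C. Each well was multiplexed: SteadyGlo luminescence measured ATXN2-luciferase expression after a fluorogenic Gly-Phe-AFC viability readout (25 uM final).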
# DRD3 agonist = agonists of human D3 dopamine receptor. D3R DiscoveRx beta-arrestin cells, luminescence, 90 min. AID 652048. max activation, %. P35462. actives 0.58% (n = 410,000); in the data active = max activation above about 30%; also: 0% is about no effect
#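 Agonist-mode cell screen: cells plated at 1500/well and incubated overnight at 37 °C, then exposed to library compounds for 90 min at 37 °C. Detection reagent was added for 30–60 min at room temperature, and luminescence was read.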
# * = called active by the depositor; i = inactive; u = inconclusive; x = not tested or not shown; ! = repeats disagree; [ ] = dose if it differs, or a comment. Unless noted, calls follow the shape of the dose curve; as a rule, active = well fitted curve in the direction sought with a large enough effect; inconclusive = small, poorly fitted or top-dose-only effect, or another doubt; inactive = no such curve, though single readings can be large; an effect the other way counts as inactive or inconclusive.
SMILES,TGFb inhibitor,HepG2 tox,DRD3 antagonist,S2 tox,ATXN2 expr inh,DRD3 agonist
CC1(C)CC(=O)c2cc(OCC(=O)NCCCN3CCN(c4ccc(F)cc4)CC3)ccc2O1,5%,-50%,-81*,i,-6%,-54
CC1(C(=O)NS(=O)(=O)C2CC2)CCCN(C(=O)c2ccc(C(F)(F)F)cc2)C1 (centres undefined),u,2%,4,i,3%,3
CC(CN1CCCCC1)OC(=O)C(C)(c1ccccc1)c1ccccc1 (centres undefined),-4%,-41%,-53*,u,17%,-5
CCCn1c(=O)c2ccccc2n2c(SCCOc3ccc(Cl)cc3)nnc12,-11%,-4%,-50*,i,-14%,-1
Clc1ccc2c(N3CCN(CCCN4CCN(c5ccnc6cc(Cl)ccc56)CC4)CC3)ccnc2c1,x,x,x,x,-7%[25.6 µM],x
COc1ccc(OCCCN(C)Cc2ccccc2)cc1,0%,-3%,0,i,-17%,-17
CC(O)CNCCCOc1cccc(C(F)(F)F)c1 (centres undefined),5%,-17%,-71*,i,-19%,-34
COc1ccc(COc2cc(-c3cccc(OC)c3)nc3ccc(NC(C)=O)cc23)cc1,3%,-7%,9,i,-1%,13
COc1ccc(CNCCC(c2ccc(C)cc2)c2ccco2)cc1 (centres undefined),x,-93%,x,x,x,-18
Cc1ccc(NS(=O)(=O)c2c(C)[nH]c(C)c2C(=O)N2CCCC2)cc1,11%,-15%,-20,u,-8%,-4
Nc1nnc(SC2CC(=O)N(c3ccccc3)C2=O)s1 (centres undefined),2%,-11%,-55*,i,4%,-1
CNC(=O)NC(=O)C(C)OC(=O)c1c2c(nc3ccccc13)/C(=C/c1cccs1)CC2 (centres undefined),u,11%,2,x,0%,37*
COc1ccc(Cl)cc1NC(=O)NCC1CCN(C(=O)OC(C)(C)C)CC1,-25%,19%,-73*,i,-10%,-45
CNC(=O)c1ccc(N2C(=S)N(c3ccc(C#N)c(C(F)(F)F)c3)C(=O)C2(C)C)cc1F,x,x,x,x,-7%,x
Nc1cccc2c1C(=O)N(C(=O)/C=C/c1cccc(F)c1)C2=O,14µM*,13%,u,i,u,-2
C=CCn1c(O)c(C2=c3ccccc3=NC2=O)s/c1=N/c1nccs1,-3%,-22%,-1,i,-8%,2
CCN(CC)S(=O)(=O)c1cc(NC(=O)CSc2nc3c(cc2C#N)C(=O)CC(C)(C)C3)ccc1C,-28%,7%,12,u,u,34*
CCN1CCSc2ccc(C(=O)NC(C)c3ccccc3)cc21 (centres undefined),-5%,2%,x,i,-1%,-18
Cc1ccc([C@@H]2CC=C(C(=O)O)[C@H](c3ccc(C(C)(C)C)cc3)N2S(=O)(=O)c2ccc(C)cc2)cc1,u,-86%,0,u,u,30*
Cc1nnc(SCc2ccc(Cl)cc2)c2cc3occc3n12,u,-46%,x,i,-10%,0
OCCNC(=S)NCCc1ccccc1,7%,2%,-1,i,15%,-10
COc1cc(N(C)C)c(OC)cc1C=C1C=CC=C1,u,-34%,x,x,x,x
CCCCCOc1ccc(C(=O)N(Cc2ccco2)C2CCS(=O)(=O)C2)cc1 (centres undefined),-5%,-24%,7,i,-2%,30*
Clc1ccc(CN2CCCCCCC2)cc1,2%,-6%,-5,i,-1%,-9
CC1=NN(c2ccc([N+](=O)[O-])cc2)C(=O)/C1=C\N(C)C,0%,4.5µM*,-57*,i,11%,-12
SMILES,TGFb inhibitor,HepG2 tox,DRD3 antagonist,S2 tox,ATXN2 expr inh,DRD3 agonist
O=C(Cn1cc(S(=O)(=O)N2CCCC2)c(S(=O)(=O)N2CCCC2)c1)Nc1ccccc1,-14%,-1%,x,i,-1%,1
COc1ccc(C(c2nnnn2Cc2ccc(F)cc2)N2CCN(c3ccccc3)CC2)cc1 (centres undefined),33%,21%,-24,i,-2%,-2
CCCNC(=O)C1(C)CCCN(Cc2ccc3c(c2)OCO3)C1 (centres undefined),10%,-4%,-55*,i,-3%,-11
COc1ccc(CN(C)CC(O)COC(c2ccc(OC)cc2)c2ccc(OC)cc2)cc1 (centres undefined),u,22µM*,-21,i,-4%,-9
CCOc1cc(C=C(C(=O)OC)C(=O)OC)ccc1OCc1ccc([N+](=O)[O-])cc1,13µM*,-52%,u,u,32µM*,-7
Cc1ccc(C(=O)N/N=C/c2cn(Cc3ccccc3)c3ccccc23)cn1,1.6µM*,0.56µM*,u,i,x,-12
COc1ccc(CN2CC[C@H]3C=CC[C@@H](C(=O)Nc4ccc(Cl)cc4Cl)[C@H]3C2=O)cc1OC,u,-3%,x,x,x,x
O=C(NC1CCCCCC1)C1CCC(CNS(=O)(=O)c2cccc3cccnc23)CC1 (centres undefined),3%,-23%,x,x,x,x
COCC(=O)Nc1nnc(-c2cccs2)s1,0%,-2%,-72*,i,11%,-3
CCN1CCCC1CNC(=O)c1ccc2c(c1)NC(=O)/C(=C\c1ccc(OC)c(OC)c1)S2 (centres undefined),13µM*,13µM*,-22,x,x,-18
Cc1cc(NC(=O)c2ccccc2)sc1C,1%,8.9µM*,0,i,101%,-1
OC(COc1ccc(Cl)cc1)CN1CCN(c2ccccn2)CC1 (centres undefined),0%,-2%,-8,u,-29%,12
COc1cc(=O)n2c(c1C(=O)NCc1ccco1)CCN(Cc1ccc3nsnc3c1)CC2,x,x,x,i,x,x
COc1ccc(CNCCC(c2ccc(OC(C)C)cc2)C(C)C)cc1OC (centres undefined),u,16µM*,-24,x,32µM*,-43
CCN1C(=O)[C@H]2[C@@H](c3ccc(C)cc3)N3C(=O)N(c4ccc(OC)cc4)C(=O)[C@@]3(CC)[C@H]2C1=O,-12%,5%,0,i,48%,46*
O=C(CCc1nc(-c2ccccc2F)no1)NCc1ccco1,-7%,-5%,-88*,i,3%,1
C[n+]1cc2c3c(ccc2c2ccc4cc5c(cc4c21)OCO5)OCO3,1.4µM*,-105%,x,2.8µM*,1.6µM*,-7
CCCCS(=O)(=O)/C=C\C=C/S(=O)(=O)CCCC,u,-79%,-16,8.9µM*,7.1µM*,-33
CCOC(=O)CCN(Cc1ccccc1)S(=O)(=O)c1csc(C(N)=O)c1,8%,22%,4,i,-6%,2
